KDM5B inhibitor: blocks human KDM5B histone demethylase activity | Q9UGL1 | KDM5B demethylase, FDH-coupled NADH fluorescence (FDH is formaldehyde dehydrogenase) | Potency, µM (series often up to 57.7 µM), usual class: inhibitors | actives 2.6% (n = 220,000); active = well fitted inhibition curve with a large enough effect; note: 0% is about no effect; nearly all actives have a fitted effect of over 70% in size
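Here, H3K4me3 peptide (12.5 µM in substrate mix) is demethylated by KDM5BΔAP, 200 nM final, after 10 min compound exposure. Formaldehyde product is coupled through FDH (0.25 U/mL in mix) to NADH fluorescence; 30-min ΔRFU feeds dose-response curves.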
* marks the source's active call; other numbers are inactive results; i = inactive. This excerpt belongs to a sample that is enriched for hits. Potency is the fitted concentration of half-maximal effect.

SMILES	KDM5B inhibitor
Cc1noc([C@@H]2CN(Cc3ccncc3)C[C@H]2CO)n1	28.2µM*
O=C(Nc1ccc(-c2nnnn2C2CC2)cc1)C1CCCC1	i
COc1ccccc1CNC(=O)CSc1nnc2ccc(-c3ccc4c(c3)OCO4)nn12	i
O=C(O)CCn1ncc2cc(OCc3ccc(-c4cccc(CO)c4)cc3)ccc21	i
C[C@H]1[C@@H]2[C@@H](O)C([C@H](C)C(=O)N3CCCCC3)CC[C@@]2(C)CC[C@@H]1NC(=O)c1ccccn1 (some centres undefined)	i
Cc1nn(CCC(=O)Nc2ccc(C(C)C)cc2)c(C)c1S(=O)(=O)N1CCC(C)CC1	i
COCC1CN(C(C)=O)CC12CCN(Cc1ccc3[nH]ccc3c1)CC2 (centres undefined)	i
CCOc1ccccc1NC(=O)Nc1cc(C)c2nc(NC(C)=O)sc2c1	i
CCC1CCCCN1CCNC(=O)c1cc2c(s1)CN(C1CCCC1)C2 (centres undefined)	14.1µM*
Cc1cc(C[C@@H]2COC[C@@H]2NC(=O)c2ccc(-n3cnnc3)cc2)on1	i
O=C(Cn1nc(-c2ccc(F)cc2)ccc1=O)NCc1cccnc1	i
Cc1cccc(C)c1OCC(=O)NCc1ccc(Cn2cccn2)cc1	i
CCn1nc(C(=O)OCC(=O)c2cc(C)n(CCC(C)C)c2C)c2ccccc2c1=O	i
CC1CCC(Nc2ccc3cc(S(=O)(=O)N4CCCC4)ccc3n2)CC1 (centres undefined)	i
Cn1ccc2c(C(=O)NCc3cccnc3)nc(-c3ccccc3C#N)cc21	12.6µM*
CN(C)C[C@@H]1CN(S(C)(=O)=O)C[C@H]1NC(=O)c1ccccc1	i
COc1ccc(-c2cc(C(F)(F)F)nc(S(=O)(=O)CCC(=O)Nc3ccccc3)n2)cc1	i
Cc1cc2oc(=O)cc(CN3CCN(CCO)CC3)c2cc1C	i
COC(=O)C1=C(C(=O)OC)SC(=C(Cl)C(=S)Oc2ccccc2)S1	i
CC(c1ccccc1)N(C)C(=O)Cc1c[nH]c2ccccc12 (centres undefined)	i
CCOC(=O)c1cc(NC(=O)C2CCC2)cc(C(=O)OCC)c1	i
O=C(NCC(F)(F)F)C1CCN(c2ncnc3sc4c(c23)CCC4)CC1	i
CCCCCn1nc(C(=O)NCCN(C)CCOC)c2ccccc2c1=O	i
O=C1CSc2ccc(S(=O)(=O)N3CCCCC3)cc2N1	i
CCOC(=O)c1sc(NC(=O)C[C@H]2NC(=O)c3ccccc3NC2=O)nc1C	i
SMILES	KDM5B inhibitor
O=C(CSc1nnc(N2CCOCC2)n1-c1cccc(F)c1)NCC(=O)Nc1ccc(F)cc1	i
CC(C)N1C(=O)C2(CCCC2)C1C(=O)Nc1cccc(OC(F)(F)F)c1 (centres undefined)	i
COc1ccccc1NC(=O)COC(=O)c1cc(=O)c2ccccc2o1	i
CN(C)C(=O)c1ccc(F)c(F)c1	i
CCC(C)(C)C(=O)NCCc1noc(C2CC2)n1	i
Cc1nnc(-c2cc(-c3cccc(OC(F)(F)F)c3)ccn2)n1CCN1CCOCC1	i
O=C(Nc1cccnc1)c1nc2c(o1)CCN(Cc1ccc(F)c(F)c1)CC2	i
CCNC(=O)C1(CCO)CCN(Cc2ccccc2)C1 (centres undefined)	i
CC1(c2noc(C3CC3)n2)CCN(C(=O)CCc2nc3ccc(Cl)cc3[nH]2)CC1	i
COc1ccc(CN2Cc3[nH]cnc3C[C@H]2C(=O)NC2CCCCC2)c2ccccc12	35.5µM*
O=C(c1ccc(Cl)cc1)N1CCC(n2cc(-c3ccccn3)[nH]c2=O)CC1	44.7µM*
COc1ccc2[nH]c3c(c2c1)CCNC31CCN(S(=O)(=O)c2cccnc2)CC1	i
Cc1ccc(OCCC(=O)N2CCN(S(=O)(=O)c3ccc(C)s3)CC2)cc1	i
COc1ccc(CNC(=O)C[C@@H]2c3nc(NC(=O)c4c(F)cccc4F)sc3C[C@@H]3[C@](C)(CO)[C@H](O)CC[C@]32C)cc1	28.2µM*
Cc1nn(-c2ccc(F)cc2)c(C)c1CNC(=O)C1NCCc2[nH]cnc21 (centres undefined)	12.6µM*
CC(C)CNC(=O)c1ccnc(-c2nnc3ccc(N4CCN(C)CC4)nn23)c1	i
CC(=O)N1CCN(c2nc(-c3ccccc3)nc3ccccc23)CC1	i
CCCCN(Cc1cc2ccccc2[nH]c1=O)C(=O)c1ccc(OC)cc1	i
O=Cc1cccn1-c1cc(Cl)c(Cl)cc1Cl	i
Cc1ncsc1C(=O)N1CCc2c(n(Cc3cccnc3)n(CCc3ccccc3)c2=O)C1	i
CCCN1CCC2(CCN(C(=O)c3ccc(OC)cc3)CC2)Oc2ccccc21	i
COc1ccc(C(=O)N2CCC(N3CCCNC3=O)CC2)cc1	i
Cc1ccc2oc(N3CCN(C(=O)c4cccc(C#N)c4)CC3)nc2n1	i
CC(C)c1ccc([S+](=O)([O-])c2nnn3c2nc(NCc2ccncc2)c2ccccc23)cc1	79.4µM*
O=c1[nH]c(C2CCCN(Cc3ccc(F)cc3)C2)nn1-c1ccccc1 (centres undefined)	i
SMILES	KDM5B inhibitor
O=S(=O)(c1ccc(F)cc1)N1CCCN(c2nnnn2-c2ccccc2)CC1	i
CCc1ccc(Nc2ncncc2-c2nc(-c3ccccc3)no2)cc1	i
O=C(CSc1nnnn1-c1ccccc1)Nc1ccccc1C(=O)O	i
CCc1ccc(NC(=O)Nc2ccc3sc(NS(=O)(=O)c4ccccc4)nc3c2)cc1	i
Cc1cc(-c2cc3c(cn2)CN(CC2CCOCC2)CCN3)ccn1	35.5µM*
NC(=O)c1ccsc1NC(=O)CSc1ccc2c(c1)CCC2	i
Cc1nc(NC(C)C)sc1C(=O)NCc1ccncc1	i
CCn1cnc2c1c(=O)n(CC(=O)Nc1ccc(N3CCCC3=O)cc1)c(=O)n2Cc1ccccc1	i
COc1cccc(-c2ccc3ncn(-c4ccc(F)cc4F)c(=O)c3n2)c1OC	i
Cc1ccc(CN2C[C@@H](CO)[C@H](c3nc(-c4ccncc4)no3)C2)cc1	i
CCCOc1ccc(C(=O)Nc2cccc(NC(=O)c3cccc(Cl)c3)c2)cc1	i
CCOC(=O)C1CCN(C(=O)C(C)OC(=O)c2nn(C(C)C)c(=O)c3ccccc23)CC1 (centres undefined)	i
Cc1ccc(-c2csc(Nc3ccc(C(=O)O)c(O)c3)n2)cc1	i
Cc1ccccc1-c1nc2cnccn2c1NCCC(=O)NC1CCCCC1	28.2µM*
Cc1cc(CNC(=O)c2cc(-c3ccc(CO)cc3)cc3c2OCCN3C)no1	31.6µM*
Cc1nc(NC(=O)c2cc(Cl)cc(Cl)c2)sc1C	i
Cc1c(-c2ccc(F)cc2)[nH]c2ccc(CNC(=O)[C@@H]3CCCO3)cc12	28.2µM*
CNC(=O)c1cccn2nccc12	31.6µM*
CCc1cccc(C)c1NC(=O)c1cc(=O)c2ccccc2o1	i
CN1C(=O)c2cccn2CC1CNC(=O)c1cc2ccccc2[nH]1 (centres undefined)	15.8µM*
CCN(c1ccc(NC(=O)[C@H](Cc2ccccc2)NC(=O)c2cccs2)cc1)C(C)C	i
CC(OC(=O)/C=C/c1ccccc1)C(N)=O (centres undefined)	i
CC(/C=C/N(C)C)=C\C=[N+](C)C	i
C[C@@H](NC(=O)C1CC1)c1c(-c2ccc(Cl)cc2)noc1C(=O)O	i
COc1ccc(SCCNC(=O)C2NCCc3[nH]cnc32)cc1 (centres undefined)	i
SMILES	KDM5B inhibitor
O[C@@H]1C[C@@H](c2nc(-c3ccccn3)no2)N(Cc2cccs2)C1	i
COc1ccc(-c2[nH]nc3ncc(C(=O)N4CC(O)C4)nc23)c(C)c1	i
O=C(Nc1ccccc1C(F)(F)F)c1ccc(Cl)c(Cl)c1	i
CC(C)C(=O)Nc1sc2c(c1-c1nc3ccccc3s1)CCN(C(C)C)C2	i
O=S(=O)(c1ccccc1F)N1CCN(Cc2coc(-c3cccs3)n2)CC1	i
CCc1ccc(S(=O)(=O)c2cn(CC(=O)Nc3ccccc3C)c3ccc(F)cc3c2=O)cc1	i

High-throughput results deposited in PubChem by National Center for Advancing Translational Sciences (NCATS).
